Source: the antibiotic and cytotoxicity screens of Wong et al. (2023)
Out of some 39,000 compounds screened, about 3,300 (8.5%) were called active. Only a selection was taken, and actives are over-represented in it overall.

Tested on: HepG2
Assay: cytotoxicity call (relative viability < 0.9)
Details: 10 µM

Row | SMILES | cytotoxicity call
1 | COc1cccc(NC(=O)N(C)C[C@@H]2Oc3cc(C#Cc4ccncc4)ccc3S(=O)(=O)N([C@@H](C)CO)C[C@@H]2C)c1 | active
2 | CC(C)NC(=O)Nc1cccc2c1O[C@@H](CN(C)S(=O)(=O)c1cn(C)cn1)[C@@H](C)CN([C@H](C)CO)C2=O | inactive
3 | C[C@@H]1CN([C@@H](C)CO)C(=O)c2cc(NC(=O)c3ccccc3)ccc2O[C@@H](C)CCCCO[C@@H]1CN(C)S(=O)(=O)c1ccc(Cl)cc1 | inactive
4 | C[C@@H]1CCCCO[C@H](CN(C)C(=O)Nc2ccc(C(F)(F)F)cc2)[C@@H](C)CN([C@H](C)CO)C(=O)c2cc(NC(=O)c3ccncc3)ccc2O1 | inactive
5 | C[C@@H]1CCCCO[C@@H](CN(C)C(=O)Nc2ccccc2)[C@@H](C)CN([C@@H](C)CO)C(=O)c2cc(NS(=O)(=O)c3ccccc3)ccc2O1 | inactive
6 | C[C@@H]1CN([C@H](C)CO)C(=O)c2cc(NC(=O)Nc3ccc4c(c3)OCO4)ccc2O[C@@H](C)CCCCO[C@@H]1CN(C)Cc1ccccc1 | inactive
7 | C[C@@H]1CCCCO[C@@H](CN(C)Cc2ccc3c(c2)OCO3)[C@H](C)CN([C@@H](C)CO)C(=O)c2cc(NS(=O)(=O)c3ccccc3)ccc2O1 | inactive
8 | COc1ccc(S(=O)(=O)Nc2ccc3c(c2)C(=O)N([C@@H](C)CO)C[C@@H](C)[C@H](CN(C)Cc2ccc(-c4ccccc4)cc2)O3)cc1 | inactive
9 | C[C@@H]1CN([C@H](C)CO)C(=O)Cc2cc(NC(=O)CCN3CCOCC3)ccc2O[C@@H]1CN(C)CC1CC1 | inactive
10 | CSc1c(-c2ccc(Cl)cc2)[nH]c2ccccc12 | active
11 | OC[C@H]1CCCN1CC1CC1 | inactive
12 | C[C@@H]1CCCCO[C@H](CN(C)C(=O)Nc2ccc(C(F)(F)F)cc2)[C@@H](C)CN([C@@H](C)CO)C(=O)c2cc(NC(=O)Nc3cccc4ccccc34)ccc2O1 | inactive
13 | Cc1noc(C)c1NC(=O)Nc1ccc2c(c1)CC(=O)N([C@H](C)CO)C[C@H](C)[C@@H](CN(C)C(=O)NC(C)C)O2 | inactive
14 | COc1ccc(NC(=O)N(C)C[C@H]2OCCCC[C@H](C)Oc3ccc(NS(=O)(=O)c4ccc(Cl)cc4)cc3C(=O)N([C@@H](C)CO)C[C@@H]2C)cc1 | inactive
15 | C[C@@H]1CCCCO[C@@H](CN(C)S(=O)(=O)c2ccc(Cl)cc2)[C@@H](C)CN([C@@H](C)CO)C(=O)c2cc(NC(=O)c3ccccc3)ccc2O1 | inactive
16 | C[C@@H]1CCCCO[C@@H](CN(C)Cc2ccc(C(=O)O)cc2)[C@H](C)CN([C@H](C)CO)C(=O)c2cc(NC(=O)c3ccccc3)ccc2O1 | inactive
17 | COc1ccc(CN(C)C[C@@H]2OCCCC[C@H](C)Oc3ccc(NC(=O)Nc4ccccc4)cc3C(=O)N([C@@H](C)CO)C[C@H]2C)cc1 | inactive
18 | C[C@H](CO)N1C[C@H](C)[C@H](CN(C)Cc2ccc(-c3ccccc3)cc2)Oc2ccc(NC(=O)Cc3ccccc3)cc2CC1=O | inactive
19 | COc1cccc(NC(=O)N(C)C[C@H]2Oc3cc(C#Cc4ccncc4)ccc3S(=O)(=O)N([C@H](C)CO)C[C@@H]2C)c1 | active
20 | C[C@H](CO)N1C[C@H](C)[C@@H](CN(C)C(=O)Nc2cccc3ccccc23)OCCCC[C@H](C)Oc2ccc(NC(=O)CCCN(C)C)cc2C1=O | inactive
21 | C[C@H]1CN([C@@H](C)CO)C(=O)c2cccc(NC(=O)c3nc4ccccc4s3)c2O[C@@H]1CN(C)S(C)(=O)=O | inactive
22 | [N-]=[N+]=NCc1ccccc1C[C@]1(C(=O)NCc2ccccc2)N=C(c2ccc(OCCCO)cc2)O[C@H]1c1ccccc1 | active
23 | COc1ccc(NC(=O)Nc2ccc3c(c2)C(=O)N([C@H](C)CO)C[C@H](C)[C@@H](CN(C)C(=O)Nc2ccc4c(c2)OCO4)OCCCC[C@H](C)O3)cc1 | active
24 | COc1cc2c(cc1OC)Cc1cc(OC)c(OC)cc1Cc1cc(OC)c(OC)cc1C2 | inactive
25 | C[C@H]1CCCCO[C@@H](CN(C)C(=O)c2ccncc2)[C@@H](C)CN([C@@H](C)CO)C(=O)c2cc(NC(=O)NC3CCCCC3)ccc2O1 | inactive
26 | Cc1ccc(S(=O)(=O)N(C)C[C@H]2Oc3ccc(NC(=O)Cn4cnnn4)cc3CC(=O)N([C@H](C)CO)C[C@H]2C)cc1 | inactive
27 | C[C@@H]1CN([C@@H](C)CO)C(=O)c2cccc(NS(=O)(=O)c3cccs3)c2O[C@H]1CN(C)S(=O)(=O)c1ccc(F)cc1 | inactive
28 | C[C@@H]1CN([C@H](C)CO)S(=O)(=O)c2ccc(C3=CCCC3)cc2O[C@H]1CN(C)C(=O)C1CCOCC1 | inactive
29 | O=C(C[C@H]1CC[C@@H]2[C@H](COC[C@H](O)CN2C(=O)Nc2ccc(Cl)c(Cl)c2)O1)NCc1ccncc1 | inactive
30 | C[C@H]1CN([C@@H](C)CO)S(=O)(=O)c2ccc(C#Cc3cccc(F)c3)cc2O[C@H]1CN(C)CC1CC1 | inactive
